Screening results from PubChem.
In the library only some 2.8% were active in any assay of this set; here they are far more common.
Mito fusion act: qHTS Assay for Small Molecule Inhibitors of Mitochondrial Division or Activators of Mitochondrial Fusion. S. cerevisiae fusion-defective mutant growth rescue, CellTiterGlo 48 h. Potency, µM (doses to about 46.1 µM), without a hit: at the top dose growth rescue (activation), hits mostly activators. 0.23% of 320,000 active. AID 485298, 2010; also: % of control where 0% means no effect; nearly all actives have a fitted effect of over 45% in size
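Yeast fusion mutant, YPEG (non-fermentable carbon), compound, 48 h at 37C non-permissive; CellTiterGlo added, 10 min RT, luminescence read. Rescued growth = division inhibition.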
GLP1R inv ag: qHTS of GLP-1 Receptor Inverse Agonists (Inhibition Mode); Glucagon-like peptide 1 receptor (Homo sapiens), P43220; AID 624417, 2012; Potency, µM (titrated, usually from 38.3 µM), without a hit: at the top dose activity change, negative = inhibition, usual class: inhibitors; 1.6% of 410,000 active; HEK293 GLP-1R CRE-luciferase, luminescence, 24 h; GLP-1R form is constitutively active; also: % is scaled to controls: 0 for no effect and ±100 for the full control effect; nearly all actives have a fitted effect of over 55% in size
Target sequence (P43220 whole entry, looked up): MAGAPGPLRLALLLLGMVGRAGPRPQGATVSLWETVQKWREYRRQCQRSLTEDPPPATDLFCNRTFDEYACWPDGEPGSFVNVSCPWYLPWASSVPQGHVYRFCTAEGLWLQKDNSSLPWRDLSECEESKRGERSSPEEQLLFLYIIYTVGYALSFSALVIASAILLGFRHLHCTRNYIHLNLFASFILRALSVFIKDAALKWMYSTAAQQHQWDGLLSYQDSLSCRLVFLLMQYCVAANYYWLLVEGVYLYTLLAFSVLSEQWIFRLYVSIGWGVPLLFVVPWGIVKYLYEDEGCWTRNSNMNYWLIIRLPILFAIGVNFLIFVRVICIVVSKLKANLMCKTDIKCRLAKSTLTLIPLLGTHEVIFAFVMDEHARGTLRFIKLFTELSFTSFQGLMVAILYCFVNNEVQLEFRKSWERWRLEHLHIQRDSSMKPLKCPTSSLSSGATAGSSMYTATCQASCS
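Luminescence readout: a drop in cAMP-driven luciferase signal flags inverse agonism at a constitutively active GLP-1R stably expressed in HEK293. Compound exposure lasted 24 hr at 37 deg C, 5% CO2.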
BRCA1 expr act: qHTS Assay to Identify Small Molecule Activators of BRCA1 Expression. MCF7-BRCA1-FFLuc reporter, luminescence, 48 h; response scale: scaled: vehicle 0%, 10 µM genistein 100%. Potency, µM (series often up to 46.1 µM), without a hit: top-dose activation, usual class: activators. 1.1% of 380,000 active. AID 624202, 2012; also: nearly all actives have a fitted effect of over 80% in size
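Using MCF7 cells harboring a BRCA1 firefly luciferase reporter, plated 2 h before compound pinning, the screen measured luminescence after 48 h incubation. Responses were normalized to DMSO and 10 microM genistein, then fitted for concentration-effect.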
GLP1R ag: qHTS of GLP-1 Receptor Agonists; HEK293 GLP-1R CRE-luciferase, luminescence, 4-6 h; cells express a hypersensitive GLP-1R form; Potency, µM (titrated, usually from 45.6 µM), for inactives: at the highest dose activation, most hits filed as activators; 0.007% of 380,000 active; AID 624172, 2012; also: % of control where 0% means no effect
GLP1R cytotox: qHTS of GLP-1 Receptor Inverse Agonists: Cytotox Screen. HEK293 cAMP-luciferase reporter cells, luminescence, 24 h. Potency, µM (top dose mostly 38.3 µM), without a hit: at the top dose activity change, negative = inhibition, actives largely listed as inhibitors. 0.13% of 410,000 active. AID 624418, 2012;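 also: loss of luciferase light is scored as toxicity; % is scaled to controls: 0 for no effect and ±100 for the full control effect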
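Step one: seed cells (200 cells/uL, DMEM with 10% Nu serum, 1% pen-strep). Step two: 12-hour incubation at 37 deg C. Step three: pin 23 nL compound, incubate 24 hr. Step four: add luciferase reagent, read luminescence 12 min later.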
Starred values were filed as active, the others as inactive; ? = inconclusive; / = no result given. Calls follow the shape of the dose curve; as a rule, active = well fitted curve in the direction sought with a large enough effect; inconclusive = small, poorly fitted or top-dose-only effect, or another doubt; inactive = no such curve, though single readings can be large; an effect the other way counts as inactive or inconclusive. Potency is read from the fitted curve at half-maximal effect.

SMILES	Mito fusion act	GLP1R inv ag	BRCA1 expr act	GLP1R ag	GLP1R cytotox
CC(=O)Nc1sc2c(c1CN1CCCC1)CCCC2	-4%	-29%	-23%	7%	-4%
Cc1cc(N2CCN(C)CC2)ccc1NC(=O)c1cccc(S(=O)(=O)N2CCc3ccccc3C2)c1	-1%	?	-37%	-12%	?
Cc1ccc(NC(=O)c2nnn(-c3ccc4c(c3)OCCO4)c2N)cc1	4%	?	5.6µM*	-1%	0%
O=C(N[C@@H](Cc1ccccc1)C(=O)NC1CCCCCC1)c1ccco1	5%	-11%	11µM*	4%	1%
CC1C/C(=N\NC(=O)c2cccnc2)CC(C)(C)C1 (centres undefined)	-6%	5%	-1%	-14%	0%
CC1SCC(NC(=O)c2cccc(Cl)c2)CS1 (centres undefined)	-2%	?	0%	22%	13%
CCOc1ccccc1NC(=O)C1CCCN(S(=O)(=O)c2cccc3nsnc23)C1 (centres undefined)	17%	-24%	0%	-3%	-7%
COc1ccccc1Nc1ccc(Nc2ccccc2OC)nn1	3%	?	5µM*	-1%	-20%
CC(=O)c1cccc(OCc2cc(C(=O)N(C)CCc3cnn(C)c3)no2)c1	2%	40%	46%	1%	8%
CCCNc1ncnc2c1c(-c1ccccc1)cn2-c1ccccc1	/	10µM*	/	/	-4%
CC(C)C(NC(=O)c1ccco1)C(=O)NCC(c1ccco1)N1CCCCC1 (centres undefined)	-9%	3%	13%	-3%	0%
O=C(CC1CCCC1)Nc1ccc2c(c1)CCC2	-2%	?	10µM*	19%	7%
Cc1ccc(Cn2c(N3CCNCC3)nc3c2c(=O)[nH]c(=O)n3C)cc1	-1%	-2%	-25%	-5%	2%
Cc1cc(C)n(-c2nnc(NC34CC5CC(CC(C5)C3)C4)nn2)n1	?	?	2.5µM*	-1%	-14%
CC(C)(C)NC(=O)C(c1ccncc1)N(C(=O)Cn1nnc(-c2ccc(F)cc2)n1)c1ccccc1F (centres undefined)	-5%	-20%	9%	1%	-17%
COC(=O)c1cc(CSC(=N)N)ccc1OCCC(C)C	-5%	10µM*	-31%	14%	?
Cn1cc(/C=C(\NC(=O)c2ccccc2Cl)C(=O)NCCN2CCOCC2)c2ccccc21	1%	1%	11%	-1%	-12%
O=C(Nc1nc2ccccc2[nH]1)c1ccc(OC(F)F)cc1	-3%	?	30%	9%	-8%
O=C(NNc1ccccc1[N+](=O)[O-])Nc1ccc(Cl)c(Cl)c1	-8%	?	-74%	3%	-2%
COc1ccc(OCC(=O)Nc2ccc(S(=O)(=O)Nc3cc(C)nc(C)n3)cc2)cc1	2%	-5%	2%	17%	4%
CSc1ccccc1-c1nnc(-c2ccc(Cl)cc2Cl)o1	-1%	0%	7.9µM*	0%	12%
Cc1ccc(S(=O)(=O)c2nc(-c3ccccc3Cl)oc2N2CCN(C)CC2)cc1	/	10µM*	-30%	8%	-4%
CCOc1ccc(C(=S)NC2CCCCC2)cc1	-2%	0%	10µM*	-6%	-3%
COc1ccccc1N1CCN(C(c2ccccn2)c2nnnn2C2CCCCC2)CC1 (centres undefined)	10%	-19%	-16%	6%	4%
Cc1ccccc1C(=O)Nc1ccnn1C1CCN(Cc2cnn(C(C)C)c2)CC1	-1%	-3%	-18%	-5%	-1%
CC(=O)N1c2ccccc2N=C(c2ccc(C(F)(F)F)cc2)C1C(=O)NC(C)C (centres undefined)	/	-2%	/	/	2%
Cc1nc(SCC(=O)NC(C)(C#N)C2CC2)c2c(-c3cccs3)csc2n1 (centres undefined)	-3%	6.3µM*	-22%	3%	-19%
